Only a sample is shown.
aSyn 5UTR act: Activators via SNCA 5'UTR binding, MLPCN. activity score, % (tested at 7.5 µM), hits read low. 300,000 compounds, 7.1% hits. alpha-synuclein 5'UTR reporter, activators screen. AID 1814; in the data active means activity score below about -60%
* = called active by the depositor.

SMILES | aSyn 5UTR act
COc1cc(C2C(C#N)=C(N)Oc3cc4c(cc32)OCO4)cc(OC)c1OC (stereo not drawn) | 111
COc1ccc(Cl)c2c1[nH]c1nc(SCc3ccccn3)nnc12 | -106*
C=C1[C@@H](C)C2[C@H](Cc3ccccc3)NC(=O)[C@]23OC(=O)CC[C@H](O)CCC[C@H](C)C/C=C/[C@H]3[C@@H]1O (stereo partly drawn) | 80
COc1ccc2cc3c(N)c(C(=O)N4CCCC4)sc3nc2c1 | -189*
O=C(Nc1ccc2c(c1)CCC2)c1ccc(Br)o1 | -157*
COc1cccc(COc2ccc3c(C)c(Cc4ccccc4)c(=O)oc3c2)c1 | -67*
Cc1sc(NC(=S)NC(=O)C(C)(C)C)c(C(N)=O)c1C | -68*
Cc1cc(-c2nnco2)c(C)n1-c1ccccc1 | -101*
O=C(NC(=S)Nc1ccc(CN2CCCCC2)cc1)c1cccc(OCc2ccccc2)c1 | -65*
Cc1ccc(CSc2nnc(SCC(=O)N/N=C/c3ccccc3OCC(=O)O)s2)cc1 | 62
COc1ccc(NC(=O)CSc2nnc(-c3cccc(O)c3)o2)cc1 | -110*
Cn1c(SCc2ccccc2[N+](=O)[O-])nnc1-c1cccnc1 | -68*
Cc1ccccc1CSc1nnc(-c2ccccn2)n1C | -104*
O=C(Nc1ccc2ccccc2c1)c1cnccn1 | -129*
O=C(CCl)Nc1cc(SCC(O)CO)cc([N+](=O)[O-])c1 (stereo not drawn) | 110
O=C(NC(=S)Nc1ccc2c(c1)OCCO2)c1cccc(Br)c1 | -302*
CC1(C)CNc2cc(N)ccc2S1 | -74*
Cc1ccc2oc(-c3ccc(NC(=O)CC(C)C)cc3)nc2c1 | -77*
C/C(=N\Nc1nc(Cl)c(Cl)cc1Cl)c1ccc(S(=O)(=O)NCc2ccco2)cc1 | -64*
CCN=C1S/C(=C\c2cn(CC(=O)NCc3ccco3)c3ccccc23)C(=O)N1CC | 65
Nc1ccc(-n2nc3ccccc3n2)cc1 | 58
Cc1nnc(NC(=O)C2COc3ccccc3O2)s1 (stereo not drawn) | -118*
COc1ccc(/C=C/C(=O)c2ccc[nH]2)cc1OC | -146*
N#C/C(=C(/O)c1cc2ccccc2o1)c1nc2ccccc2s1 | -120*
CCN(CC)c1ccc(/C=C/C(=O)C2C(=O)C=C(C)OC2=O)cc1 (stereo not drawn) | -240*
SMILES | aSyn 5UTR act
Cc1c(C(=S)Nc2ccccc2)cnn1-c1ccccc1 | -108*
O=C(/C=C/Nc1ccc(Oc2ccccc2)cc1)c1ccco1 | -201*
COC(=O)c1c(-c2ccc(F)cc2)csc1NC(=O)c1ccco1 | -129*
Cc1cc(/C=C(\C#N)C(=O)NCc2cccs2)c(C)n1-c1ccccc1F | -240*
Cc1cccc(NC(=O)c2ccc([N+](=O)[O-])s2)n1 | -88*
COc1ccc(CCNC(=O)c2nonc2N)cc1 | -85*
Cc1cccc(N2CCN(C(=O)NC3CCCCC3)CC2)c1C | -95*
O=C(/C=C/c1cccc(F)c1)c1ccc(N2CCOCC2)cc1 | -80*
Cn1nccc1C(=O)Nc1sc2c(c1C(N)=O)CCCC2 | -126*
CN(C)c1ccc(/C=C/C(=O)c2ccccc2O)cc1 | -197*
O=C1OC(/C(=C\Nc2cc(Cl)ccc2O)[N+](=O)[O-])c2ccccc21 (stereo not drawn) | -102*
CCCC(=O)NC(c1ccccc1OC)c1ccc2cccnc2c1O (stereo not drawn) | 124
CCCC(=O)N1CCN(c2nc3ccccc3s2)CC1 | -104*
N#Cc1ccccc1NC(=O)COc1ccc2c(c1)OCO2 | -130*
C(=C\c1ccccc1)/C=N/Nc1nc2ccccc2[nH]1 | -275*
Cc1ccc(S(=O)(=O)Nc2cc(-c3nn(C)c(=O)c4ccccc34)ccc2N2CCOCC2)cc1 | 78
COc1ccc(NC(=S)N/C(=N/S(=O)(=O)c2ccc(C)cc2)c2ccccc2)cc1 | -146*
O=c1c2ccccc2nc2ccc(NCc3ccco3)nn12 | -144*
Cc1ccc(-n2ncc3c(N4CCCC4)ncnc32)c(C)c1 | -114*
CS(=O)(=O)c1cnc2c(-c3ccsc3)cnn2c1N | -85*
O=C(O)/C=C\C(=O)Nc1ccccc1C#Cc1ccccc1 | -87*
Cc1ccc(/C=C/c2nc3ccccc3s2)s1 | 71
O=C(/C=C/c1ccc2c(c1)OCO2)c1ccccn1 | -140*
COC(=O)c1ccc(COc2ccccc2/C=C(\C#N)C(=O)Nc2c(C)cccc2C)cc1 | -82*
Cc1ccc(C)c(NC(=S)NNC(=O)c2csc(C)c2C)c1 | -92*
SMILES | aSyn 5UTR act
N#C/C(=C\c1ccc(OC(=O)c2cccs2)cc1)c1nc2ccccc2[nH]1 | -153*
COc1ccc(Nc2oc(-c3ccccc3)nc2C#N)cc1 | -112*
CC(=O)c1ccc(N2Cc3ccccc3/C2=N\C(=O)Nc2ccccc2)cc1 | -98*
COc1ccc(-c2csc(Nc3ccccc3)[n+]2Cc2ccccc2)cc1 | -95*
CC(=O)Nc1ccc(-c2csc(NC(=O)c3ccc(C)o3)n2)cc1 | -83*
O=C(Nc1ccc(F)cc1)N1CCc2ccccc2C1 | -203*
COc1ccc(N(C)C(=O)c2ccc3c(Cl)c4c(nc3c2)CCCC4)c(OC)c1 | -88*
COc1ccc(C(=O)Nc2nc3ccc(OC)cc3s2)cc1 | -277*
C(=N\NC1=Nc2cccc3cccc1c23)/c1ccccc1 | -256*
CCOC(=O)c1nc(N/N=C/c2ccccc2)sc1Br | -82*
O=C(COC(=O)c1ccccc1Nc1ccc(SC(F)F)cc1)NCc1ccco1 | -91*
C/C=C/c1ccc(OCCOc2cc(C=O)ccc2OC)c(OC)c1 | -105*
CN1CCc2c(sc(NC(=O)c3ccc4ccccc4c3)c2C(N)=O)C1 | -108*
O=C(CC(=O)c1ccccc1)Nc1ccc(Cl)cc1 | -174*
CCN(CC)CCN1C(=O)c2oc3ccccc3c(=O)c2C1c1ccc(F)cc1 (stereo not drawn) | -70*
Cc1ccnc(NC(=O)c2cccc(OC(F)F)c2)n1 | -77*
Cc1c(O)ccc(/C(Cc2ccc3ccccc3n2)=N\O)c1O | -76*
Cc1ccccc1Cn1cc(NC(=O)c2nc3ncccn3n2)cn1 | -95*
CN(C)S(=O)(=O)c1cccc(NC(=O)c2cc3ccccc3o2)c1 | -122*
CCn1c(C)nc2cc(NC(=O)Nc3cccc(C(C)=O)c3)ccc21 | -99*
O=c1nc2c(-c3ccccc3F)n[nH]n2c2ccccc12 | -146*
c1ccc(CCn2nnc3ccccc32)cc1 | -138*
CCOc1ccc(NC(=O)C(=S)NC2CCCCC2)cc1 | -192*
CCSc1nnc(NC(=O)c2csc(C)c2)s1 | -176*
Cc1ccc(Oc2nn[nH]n2)cc1 | -77*
SMILES | aSyn 5UTR act
CC(C)c1nc2oc3c(NCc4ccccn4)ncnc3c2c2c1COC(C)(C)C2 | 51
O=C1c2ccccc2C(=O)c2c1oc(C(F)(F)F)c2C(=O)c1ccccc1 | 101
Cc1ccnc(N=Cc2nc(-c3ccccc3Br)oc2O)c1 | -102*
Cc1ccn2cc(C34CC5CC(CC(C5)C3)C4)nc2c1 | -83*
Cc1ccc2nc(NNC(=O)c3ccc(S(=O)(=O)N4CCc5ccccc5C4)cc3)sc2c1 | 96
O=C(Nc1ccc2c(c1)OCCO2)c1cccc(Cl)c1 | -225*
O=C(COc1ccc(/C=N/NC(=O)c2cc3ccccc3o2)cc1Cl)Nc1ccccc1 | 101
O=C1/C(=C/c2cccnc2)Oc2cc(OS(=O)(=O)c3ccccc3)ccc21 | -82*
CCOC(=O)Nc1cc(Br)c2c(c1)OCCO2 | -68*
CN(C)CCCN(C(=O)c1cccs1)c1nc2cc3c(cc2s1)OCO3 | -158*
Cc1nc2ccc(N=NC3=C(O)CC(C)(C)CC3=O)cc2s1 | -77*
CCCCc1ccc(NC(=O)C2CCCO2)cc1 (stereo not drawn) | -97*
CC(=O)c1c(C)[nH]c(C(=O)Nc2ccc(C)c(C)c2)c1C | -88*
COc1ccc(C(=O)Oc2ccc3oc(=O)sc3c2)cc1 | -89*

Source: PubChem (Broad Institute)
